We go through 56 compounds from PubChem BioAssay AID1259417 (TB Discovery Research, Infectious Disease Research Institute, 2018).

The assay is described as follows: M. tuberculosis growth inhibition, HTS (AID 1259417).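 Note: bacteria grown with compound for 5 days at 37 °C.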 The following applies: stronger effect = higher value, concentration not given here.
Setting [1] is: M. tuberculosis DsRed fluorescence growth inhibition.
Where [2] appears, read: M. tuberculosis growth inhibition.

Hit rate of the full screen: of about 1,100 compounds, about 760 (69%) were called active. The rule behind the calls is not given here. So high a share suggests a set chosen from earlier hits. The list shows a part of the results.

As usually defined, the inhibition is the relative decrease from the control value, in per cent.

Consider `CCOc1ccc(Nc2nc(-c3ccccn3)cs2)cc1`, for which the inhibition is 89.5% (active) under setting [1] and 92% under setting [2].

On to `CCc1c(C)sc(NC(=O)c2ccc(Br)cc2)c1C(N)=O`, for which the inhibition is 4.19% (inactive) under setting [1] and 7.97% under setting [2].

On to `COc1ccc(NC(=O)C(Cc2c[nH]c3ccccc23)NC(C)=O)cc1` (configuration not stated), for which the inhibition under setting [1] is 93.6% (active) and the inhibition under setting [2] was found to be 90.1%.

`COc1ccc(-c2nnc(NC(=O)c3ccc(Cl)s3)o2)cc1`: the inhibition is, setting by setting: under setting [1], 75.4% (active); under setting [2], 80.6%.

On to `Cc1ccc(NC(=O)C(C)NS(=O)(=O)c2ccc(Cl)cc2)cc1Cl` (configuration not stated), for which the inhibition is, setting by setting: under setting [1], 2.64% (inactive); under setting [2], -8.36%.

On to `Cc1ccc(-c2nnc(NC(=O)c3ccc([N+](=O)[O-])s3)o2)c(C)c1`, for which the inhibition is 41.9% (active) under setting [1] and 72.9% under setting [2].

For the compound `O=C1Nc2ccccc2/C1=N/N=C/C1=C(N2CCOCC2)C(=C\c2ccccc2)/CC1`, the inhibition under setting [1] was -1.05% (inactive) and the inhibition under setting [2] is -11.8%.

Consider `O=C(Nc1nnc(-c2ccc(F)cc2)o1)c1ccc(Br)s1`, for which the inhibition is 66.4% (active) under setting [1] and 78.5% under setting [2].

As for `O=[N+]([O-])c1ccc(-c2[nH]c(-c3cccs3)nc2-c2ccccc2)cc1`, the inhibition was -27% (inactive) under setting [1] and 4.73% under setting [2].

As to `O=c1c2cc(Cl)ccc2oc2nc3n(c(=O)c12)CCCS3`, the inhibition is 99.1% (active) under setting [1] and 98.2% under setting [2].

For `COc1ccc2[nH]cc(CCNC(=S)Nc3ccc(Nc4ccccc4)cc3)c2c1`, the inhibition was -2.93% (inactive) under setting [1] and -13.6% under setting [2].

Regarding `CCCCc1cc(=O)oc2cc(OC(C)C(=O)OCC)c(Cl)cc12` (configuration not stated), the inhibition was 49.4% (active) under setting [1] and 93.7% under setting [2].

On to `O=C(NCc1nnc2c3ccccc3c(-c3ccccc3)nn12)c1ccc(Cl)cc1`, for which the inhibition by setting is: under setting [1], 15.3% (inactive); under setting [2], -15.9%.

For the compound `Cc1c(OC(=O)c2ccccc2Cl)ccc2c1CCCC2`, the inhibition is 7.92% (inactive) under setting [1] and 16.4% under setting [2].

Regarding `CC(C)(C)C(=O)Nc1nnc(-c2cc(Cl)ccc2Cl)o1`, the inhibition is 80.9% (active) under setting [1] and 86.9% under setting [2].

Consider `O=C(C=Cc1cccc(C(F)(F)F)c1)Nc1cccc(C(F)(F)F)c1`, for which the inhibition under setting [1] was 25.5% (inactive) and the inhibition under setting [2] was 6.54%.

As for `CCc1cc(C(=O)OC)c(NC(=S)NCc2ccc(Cl)c(Cl)c2)s1`, the inhibition is, setting by setting: under setting [1], 96.8% (active); under setting [2], 88.4%.

On to `O=C(Oc1cccc2cccnc12)c1ccccc1F`, for which the inhibition is 101% (active) under setting [1] and 101% under setting [2].

In the case of `CCOC(=O)CSc1nnc(-c2cccc(Br)c2)o1`, the inhibition by setting is: under setting [1], 67.1% (active); under setting [2], 85.8%.

As to `CCOC(=O)COc1ccc(C=C2Oc3cc(OC)ccc3C2=O)cc1`, the inhibition under setting [1] was 60.8% (active) and the inhibition under setting [2] is 79.9%.

As to `O=c1oc(-c2ccccc2Br)nc2sc3c(c12)CCCC3`, the inhibition is, setting by setting: under setting [1], 99.7% (active); under setting [2], 98.6%.

Turning to `CCc1nc2ccccc2n1CC(O)COc1ccc(I)cc1` (configuration not stated), the inhibition is, setting by setting: under setting [1], 99.5% (active); under setting [2], 100%.

With `COC(=O)COc1ccc(NC(=O)c2ccccc2Br)cc1`, the inhibition runs as follows: under setting [1], 76.3% (active); under setting [2], 91.1%.

Consider `COc1ccc(CCNc2nc(-c3ccccn3)cs2)cc1OC`, for which the inhibition reads like this: under setting [1], 89.5% (active); under setting [2], 78%.

Regarding `COC(=O)COc1cccc(NC(=O)COc2ccccc2)c1`, the inhibition under setting [1] was 50% (active) and the inhibition under setting [2] came to 64.5%.

Turning to `CCOC(=O)C(/C=C(\C#N)C(=O)OCC)=C(/N)N1CCN(c2ccc(Cl)cc2)CC1`, the inhibition is 46% (active) under setting [1] and 46.9% under setting [2].

Regarding `O=S(Cc1ccccc1)c1nc2ccccc2s1` (configuration not stated), the inhibition runs as follows: under setting [1], 51.3% (active); under setting [2], 74.9%.

With `Cc1cc(OCCCCn2ccnc2)cc(C(C)C)c1`, the inhibition reads like this: under setting [1], 100% (active); under setting [2], 100%.

Turning to `Cc1ccc(-c2nnc(NC(=O)c3cc4ccccc4oc3=O)o2)c(C)c1`, the inhibition runs as follows: under setting [1], 80.8% (active); under setting [2], 88.6%.

`COC(=O)COc1ccc(-c2ccc(F)cc2)cc1C=O`: the inhibition under setting [1] was 39.2% (active) and the inhibition under setting [2] stood at 85.5%.

Take `CCc1cccc2sc(N(CCCn3ccnc3)C(=O)C=Cc3cccs3)nc12`: the inhibition runs as follows: under setting [1], 97.8% (active); under setting [2], 99.1%.

Regarding `O=C(CCN1C(=O)C2C3C=CC(C4CC34)C2C1=O)Oc1cccc2cccnc12` (configuration not stated), the inhibition is, setting by setting: under setting [1], 100% (active); under setting [2], 101%.

Take `CS(=O)(=O)Cc1nc2ccccc2oc1=O`: the inhibition runs as follows: under setting [1], 99.8% (active); under setting [2], 99.5%.

Turning to `CCC(C)NCCCOc1ccc(Cl)c2ccccc12` (configuration not stated), the inhibition runs as follows: under setting [1], 97.1% (active); under setting [2], 89.4%.

`c1ccc(-c2nc(NCC3CCCO3)c3ccccc3n2)nc1` (configuration not stated): the inhibition was 95.4% (active) under setting [1] and 94.9% under setting [2].

On to `Cc1cc(Nc2ccc(Cl)cc2)nc(NCc2ccccc2)n1`, for which the inhibition runs as follows: under setting [1], 87.7% (active); under setting [2], 79.9%.

As for `Cc1cccc(C(=O)N2N=C(c3ccc(Br)cc3)CC2(O)C(F)(F)F)c1` (configuration not stated), the inhibition was 12.2% (active) under setting [1] and 41% under setting [2].

As to `Cc1ccc(C2CC(C(F)(F)F)n3nc(C(=O)NCc4ccco4)cc3N2)cc1` (configuration not stated), the inhibition was 80% (active) under setting [1] and 76.1% under setting [2].

On to `Cc1cccc(C)c1OCc1nnc(SCC(=O)NCCc2ccccc2)o1`, for which the inhibition runs as follows: under setting [1], 84.2% (active); under setting [2], 73.9%.

For `c1ccc(-c2nc(NCCCn3ccnc3)c3oc4ccccc4c3n2)cc1`, the inhibition is 98.9% (active) under setting [1] and 99.5% under setting [2].

For the compound `Cc1ccc(C(=O)Nc2ccc([N+](=O)[O-])cc2)s1`, the inhibition is 98.3% (active) under setting [1] and 94.8% under setting [2].

As for `Cc1cc(C)c2[nH]c3ccccc3c2n1`, the inhibition by setting is: under setting [1], 100% (active); under setting [2], 101%.

Consider `Cc1ccc(CSCC(=O)Nc2ccc(Cl)c(Cl)c2)cc1`, for which the inhibition is, setting by setting: under setting [1], 2.65% (inactive); under setting [2], 11.4%.

As for `CCCC(=O)Nc1nnc(-c2cc(C)ccc2C)o1`, the inhibition by setting is: under setting [1], 10.9% (active); under setting [2], 48.8%.

With `Cc1ccc(Nc2ccccc2N)cc1`, the inhibition was 99.5% (active) under setting [1] and 99.1% under setting [2].

Turning to `CC(C)(C)c1ccc(Cn2cnc([N+](=O)[O-])n2)cc1`, the inhibition reads like this: under setting [1], 98.3% (active); under setting [2], 96.6%.

As to `O=C(c1ccc(Cl)cc1)c1ccc(OCC(O)CN2CCN(Cc3ccccc3)CC2)cc1` (configuration not stated), the inhibition is, setting by setting: under setting [1], 8.82% (inactive); under setting [2], -14%.

In the case of `Cn1c(COc2cccc3ccccc23)nnc1SCC(=O)OC1CCCCC1`, the inhibition by setting is: under setting [1], 76.6% (active); under setting [2], 92.4%.

With `C=CCn1c(=NC(=O)c2ccc([N+](=O)[O-])s2)sc2cc(S(N)(=O)=O)ccc21`, the inhibition by setting is: under setting [1], 59.9% (active); under setting [2], 94.9%.

Regarding `Cc1ccc(-c2nnc(NC(=O)c3ccccc3Br)o2)c(C)c1`, the inhibition under setting [1] was 6.55% (inactive) and the inhibition under setting [2] turned out to be 19.3%.

Regarding `Cc1ccc(OCC(O)CN2CCN(CC(O)COc3ccc(C)cc3C)CC2)c(C)c1` (configuration not stated), the inhibition was 6.73% (active) under setting [1] and 45.2% under setting [2].

Turning to `Cc1cc(Cl)cc2sc(N(CCCn3ccnc3)C(=O)c3ccco3)nc12`, the inhibition by setting is: under setting [1], 97.5% (active); under setting [2], 98.4%.

As to `COc1ccc(Cc2nnc(SCC(=O)NCc3ccco3)o2)cc1`, the inhibition is 32.4% (active) under setting [1] and 54.8% under setting [2].

In the case of `COc1ccc(-c2nnc(SCC(=O)Nc3ccc([N+](=O)[O-])cc3)o2)cc1`, the inhibition is 23.1% (active) under setting [1] and 88.8% under setting [2].

In the case of `CC(NCC(O)COc1ccccc1C(C)(C)C)c1ccccc1` (configuration not stated), the inhibition under setting [1] was 61.1% (active) and the inhibition under setting [2] amounted to 48.8%.

Consider `Cc1cc(Cl)ccc1NC(=O)CCc1ccc(S(=O)(=O)NCC(C)C)cc1`, for which the inhibition is 95.3% (active) under setting [1] and 83.6% under setting [2].
